Inconclusive results are not listed. Activity calls are given as the source filed them. Unless noted, the call rests on the fitted dose curve; in most records, active means well fitted curve in the direction sought with a large enough effect; inconclusive means small, poorly fitted or top-dose-only effect, or another doubt; inactive means no such curve, though single readings can be large; an effect the other way counts as inactive or inconclusive.
How the values were obtained:
[1] = qHTS assay for measurement of the activity of small molecule inhibitors on Zika virus induced Caspase-3 activity in human astrocytoma cells (AID 1224859)
Outline: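 In SNB-19 cells plated at 250 cells/well and grown 16-20 h, compounds were applied 1 h before ZIKV (2 FFU/cell). Six hours later caspase-3/7 luminescence was recorded.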

[2] = qHTS assay to identify small molecule inhibitors of chordoma cells - UCH-1 (AID 1259355); further: nearly all actives have a fitted effect of over 55% in size; further: potency means the concentration at half of the fitted maximal effect; series mostly up to about 46 µM
Outline: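 A 48hr growth-inhibition format: each drug tested at 15 concentrations together with added auranofin, camptothecin, doxorubicin, rubitecan and topotecan, with cell viability quantified as CellTiter-Glo luminescence.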

[3] = qHTS assay to identify small molecule inhibitors of chordoma cells - UCH-2 (AID 1259356); further: potency means the concentration at half of the fitted maximal effect
[4] = qHTS of pediatric cancer cell lines to identify multiple opportunities for drug repurposing: Primary screen for TC32 cells (AID 1347089); further: nearly all actives have a fitted effect of over 60% in size; further: potency means the concentration at half of the fitted maximal effect
Outline: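 qHTS, TC32, 48 h drug treatment, CellTiter-Glo luminescence as a proxy for metabolically active cells; primary top concentration 46 µM (MIPE 11-pt, NPC 8-pt); confirmatory 11-pt.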

[5] = qHTS of pediatric cancer cell lines to identify multiple opportunities for drug repurposing: Primary screen for DAOY cells (AID 1347090); further: nearly all actives have a fitted effect of over 55% in size; further: potency means the concentration at half of the fitted maximal effect
Outline: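 Eight- or eleven-point concentration series, 48 h treatment at 37 degrees C in growth media; readout CellTiter-Glo luminescence. Potency and efficacy were taken from the concentration-response curves.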

[6] = NS1 protein of Zika virus - qHTS assay to identify small molecule inhibitors in human HEK 293 cells (AID 1347053); further: series mostly up to about 46 µM; nearly all actives have a fitted effect of over 55% in size
Outline: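 Compound-treated (1 h pre-infection) HEK 293 cells infected with ZIKV MR766, MOI = 0.5; after 24 h at 37 C, NS1 read by TR-FRET; data normalized to uninfected and infected controls.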

[7] = P-glycoprotein substrates identified in KB-8-5-11 adenocarcinoma cell line, qHTS therapeutic library screen (AID 1346987); further: series mostly up to about 44 µM; nearly all actives have a fitted effect of over 65% in size
Outline: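 Human cervical adenocarcinoma KB-8-5-11 cells, selected in colchicine to over-express P-gp and assayed without it, were exposed for 72 h to titrated compounds. An ATP-based luminescent viability signal gave AC50.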

[8] = Natriuretic polypeptide receptor (hNpr1) antagonism - Pilot counterscreen GloSensor control cell line (AID 1347045; calls by dose curve; further: potency means the concentration at half of the fitted maximal effect)
Outline: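 The SNP-driven cGMP luminescence signal (50 uM, 20 min, room temperature) was measured in GloSensor HEK293 control cells. Compounds were tested as a LOPAC titration series and preincubated for 30-50 min.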

[9] = molecular target: Atrial natriuretic peptide receptor 1 (Homo sapiens) (UniProt P16066); test: Natriuretic polypeptide receptor (hNpr1) antagonism - Pilot screen (AID 1347049; calls by dose curve;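 further: HEK293 cells with hNpr1 and GloSensor cGMP luciferase stimulated by 0.1 nM hNppA; agonist-evoked cGMP luminescence read 20 min after hNppA addition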; further: potency means the concentration at half of the fitted maximal effect)
Atrial natriuretic peptide receptor 1 (Homo sapiens), sequence (P16066 whole entry, looked up): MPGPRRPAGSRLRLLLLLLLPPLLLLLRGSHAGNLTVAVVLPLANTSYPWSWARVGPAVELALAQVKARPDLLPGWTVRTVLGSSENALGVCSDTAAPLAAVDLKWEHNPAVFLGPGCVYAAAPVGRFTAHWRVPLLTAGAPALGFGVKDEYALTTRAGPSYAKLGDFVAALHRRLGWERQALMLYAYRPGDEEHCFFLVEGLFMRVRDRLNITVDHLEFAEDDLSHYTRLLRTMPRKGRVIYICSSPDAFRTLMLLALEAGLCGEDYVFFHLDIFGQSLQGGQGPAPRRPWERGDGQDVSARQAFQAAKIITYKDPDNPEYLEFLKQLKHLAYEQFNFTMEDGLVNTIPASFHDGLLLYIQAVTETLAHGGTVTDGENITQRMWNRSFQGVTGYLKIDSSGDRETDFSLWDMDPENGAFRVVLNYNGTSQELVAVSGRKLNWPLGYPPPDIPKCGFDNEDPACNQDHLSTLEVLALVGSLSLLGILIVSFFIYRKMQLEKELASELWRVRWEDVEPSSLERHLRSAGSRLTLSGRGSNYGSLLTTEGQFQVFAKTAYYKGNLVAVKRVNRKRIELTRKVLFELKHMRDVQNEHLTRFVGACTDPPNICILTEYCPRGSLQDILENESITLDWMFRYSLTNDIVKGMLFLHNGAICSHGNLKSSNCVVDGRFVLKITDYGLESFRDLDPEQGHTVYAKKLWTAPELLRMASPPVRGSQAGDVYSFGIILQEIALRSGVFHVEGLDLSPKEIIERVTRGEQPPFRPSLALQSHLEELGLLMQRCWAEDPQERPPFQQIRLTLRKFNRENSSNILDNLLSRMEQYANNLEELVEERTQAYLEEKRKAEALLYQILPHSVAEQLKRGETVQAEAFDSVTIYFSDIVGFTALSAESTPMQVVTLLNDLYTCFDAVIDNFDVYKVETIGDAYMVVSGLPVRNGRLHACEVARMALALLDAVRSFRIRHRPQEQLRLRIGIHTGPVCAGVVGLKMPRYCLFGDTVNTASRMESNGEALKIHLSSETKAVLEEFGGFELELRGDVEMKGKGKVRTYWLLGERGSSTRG
Outline: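 Cells expressing receptor plus cGMP biosensor are seeded and incubated overnight at 37C, then loaded with GloSensor reagent (2% final) at room temperature for 2 h. Library compounds go on for 30 min. A pre-read precedes agonist (hNppA, 0.1 nM final) and a 20-min readout.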

[10] = molecular target: Atrial natriuretic peptide receptor 2 (Homo sapiens) (UniProt P20594); test: Natriuretic polypeptide receptor (hNpr2) antagonism - Pilot subtype selectivity assay (AID 1347050; calls by dose curve; further: potency means the concentration at half of the fitted maximal effect)
Atrial natriuretic peptide receptor 2 (Homo sapiens), sequence (P20594 whole entry, looked up): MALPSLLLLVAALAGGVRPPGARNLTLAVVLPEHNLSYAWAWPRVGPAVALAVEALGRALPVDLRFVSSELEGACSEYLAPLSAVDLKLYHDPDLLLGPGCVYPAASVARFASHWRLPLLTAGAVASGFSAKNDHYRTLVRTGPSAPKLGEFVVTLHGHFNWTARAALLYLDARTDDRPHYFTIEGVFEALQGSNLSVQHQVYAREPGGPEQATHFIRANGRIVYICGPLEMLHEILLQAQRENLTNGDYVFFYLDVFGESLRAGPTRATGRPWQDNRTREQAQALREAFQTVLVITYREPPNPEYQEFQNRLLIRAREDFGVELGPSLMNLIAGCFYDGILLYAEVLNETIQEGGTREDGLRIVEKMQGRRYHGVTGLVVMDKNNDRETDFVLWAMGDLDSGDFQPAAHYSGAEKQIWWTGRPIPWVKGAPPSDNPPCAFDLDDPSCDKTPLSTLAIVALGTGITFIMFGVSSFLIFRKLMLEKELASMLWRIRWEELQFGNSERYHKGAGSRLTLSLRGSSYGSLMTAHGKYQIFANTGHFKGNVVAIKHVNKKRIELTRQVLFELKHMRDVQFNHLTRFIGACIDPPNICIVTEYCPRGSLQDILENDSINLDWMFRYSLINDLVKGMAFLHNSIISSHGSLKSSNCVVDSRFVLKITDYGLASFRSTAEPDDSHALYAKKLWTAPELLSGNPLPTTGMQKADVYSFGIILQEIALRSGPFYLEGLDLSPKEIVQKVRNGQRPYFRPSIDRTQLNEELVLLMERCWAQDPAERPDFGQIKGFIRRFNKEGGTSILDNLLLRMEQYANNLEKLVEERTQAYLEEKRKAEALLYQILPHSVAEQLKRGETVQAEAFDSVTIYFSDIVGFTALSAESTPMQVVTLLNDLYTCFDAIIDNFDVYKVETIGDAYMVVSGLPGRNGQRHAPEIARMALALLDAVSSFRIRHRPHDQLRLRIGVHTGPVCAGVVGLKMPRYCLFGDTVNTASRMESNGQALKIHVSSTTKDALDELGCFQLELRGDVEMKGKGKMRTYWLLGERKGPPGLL
Outline: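 Read-out: GloSensor luminescence (CCD imager), baseline vs post-stimulation. HEK293 cells expressing hNpr2; compounds pre-incubated 30-50 min at ambient temperature; hNppC 1 nM final, 20 min.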

[11] = molecular target: T1, Tyrosine-protein phosphatase non-receptor type substrate 1 (Homo sapiens) + Leukocyte surface antigen CD47 (Homo sapiens) (UniProt P78324+Q08722); test: CD47-SIRPalpha protein protein interaction - LANCE assay qHTS validation (AID 1347057; active means well fitted curve in the direction sought with a large enough effect in the signal ratio, with a control signal flat, not every such curve was filed as active; the % refers to the signal ratio; further: series mostly up to about 38 µM)
T1 sequence (P78324 whole entry, looked up, the tested form may be a part): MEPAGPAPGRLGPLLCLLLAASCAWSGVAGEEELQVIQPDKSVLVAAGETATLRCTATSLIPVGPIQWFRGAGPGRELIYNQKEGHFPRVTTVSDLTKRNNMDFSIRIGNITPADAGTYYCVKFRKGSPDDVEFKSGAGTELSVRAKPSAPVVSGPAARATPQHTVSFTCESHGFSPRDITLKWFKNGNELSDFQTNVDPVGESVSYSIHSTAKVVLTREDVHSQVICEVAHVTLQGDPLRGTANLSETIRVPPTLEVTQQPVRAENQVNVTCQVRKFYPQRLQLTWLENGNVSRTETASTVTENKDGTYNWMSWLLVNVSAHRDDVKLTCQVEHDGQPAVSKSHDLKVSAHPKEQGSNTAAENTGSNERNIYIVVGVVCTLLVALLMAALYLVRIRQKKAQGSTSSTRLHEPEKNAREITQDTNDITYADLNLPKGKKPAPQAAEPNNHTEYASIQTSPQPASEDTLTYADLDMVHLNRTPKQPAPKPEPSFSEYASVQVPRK
T1 sequence (Q08722 whole entry, looked up, the tested form may be a part): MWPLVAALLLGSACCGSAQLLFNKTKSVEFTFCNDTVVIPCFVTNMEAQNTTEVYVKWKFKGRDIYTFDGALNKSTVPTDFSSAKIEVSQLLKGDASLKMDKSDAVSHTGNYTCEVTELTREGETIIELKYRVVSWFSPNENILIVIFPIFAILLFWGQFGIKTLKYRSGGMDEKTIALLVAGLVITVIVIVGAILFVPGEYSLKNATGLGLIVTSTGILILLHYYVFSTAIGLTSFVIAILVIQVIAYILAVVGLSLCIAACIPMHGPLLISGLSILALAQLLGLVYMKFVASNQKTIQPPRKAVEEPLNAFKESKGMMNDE
Outline: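 Inhibition of soluble CD47/SIRPalpha ectodomain association by titrated compounds, measured as 665/615 nm time-resolved FRET ratio after sequential 30 min room-temperature incubations.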

[12] = molecular target: T1, Tyrosine-protein phosphatase non-receptor type substrate 1 (Homo sapiens) + Leukocyte surface antigen CD47 (Homo sapiens); test: CD47-SIRPalpha protein protein interaction - HTRF assay qHTS validation (AID 1347058; active means well fitted curve in the direction sought with a large enough effect in the signal ratio, not every such curve was filed as active; the % refers to the signal ratio; further: series mostly up to about 38 µM)
Outline: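 Soluble extracellular domains (6His-CD47, Avi-tag-biotinylated SIRPalpha) in PBS pH 7.4 with 0.05% IGEPAL CA-630. Compounds were preincubated 30 min at RT with CD47 and anti-His-Eu, then SIRPalpha and SAV-XL665 were added. TR-FRET 665/615 ratio.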

[13] = molecular target: T1, Tyrosine-protein phosphatase non-receptor type substrate 1 (Homo sapiens) + Leukocyte surface antigen CD47 (Homo sapiens); test: CD47-SIRPalpha protein protein interaction - Alpha assay qHTS validation (AID 1347059);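 further: bead proximity luminescence from CD47 binding SIRPalpha after compound preincubation with SIRPalpha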
Outline: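 In PBS (pH 7.4) with 0.05% IGEPAL CA-630, compound is preincubated with biotin-Avi-SIRPalpha ectodomain before His-CD47 ectodomain and affinity beads are added. Light-protected room-temperature incubations; AlphaScreen readout.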

[14] = molecular target: Parathyroid hormone/parathyroid hormone-related peptide receptor (Homo sapiens) (UniProt Q03431); test: qHTS for PTHR1 Agonists: Optimization Screen against the NCGC LOPAC library (AID 1347079);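 further: GloSensor cAMP luminescence in HEK-293 GP2 cells expressing human PTHR1 with IBMX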
Parathyroid hormone/parathyroid hormone-related peptide receptor (Homo sapiens), sequence (Q03431 whole entry, looked up): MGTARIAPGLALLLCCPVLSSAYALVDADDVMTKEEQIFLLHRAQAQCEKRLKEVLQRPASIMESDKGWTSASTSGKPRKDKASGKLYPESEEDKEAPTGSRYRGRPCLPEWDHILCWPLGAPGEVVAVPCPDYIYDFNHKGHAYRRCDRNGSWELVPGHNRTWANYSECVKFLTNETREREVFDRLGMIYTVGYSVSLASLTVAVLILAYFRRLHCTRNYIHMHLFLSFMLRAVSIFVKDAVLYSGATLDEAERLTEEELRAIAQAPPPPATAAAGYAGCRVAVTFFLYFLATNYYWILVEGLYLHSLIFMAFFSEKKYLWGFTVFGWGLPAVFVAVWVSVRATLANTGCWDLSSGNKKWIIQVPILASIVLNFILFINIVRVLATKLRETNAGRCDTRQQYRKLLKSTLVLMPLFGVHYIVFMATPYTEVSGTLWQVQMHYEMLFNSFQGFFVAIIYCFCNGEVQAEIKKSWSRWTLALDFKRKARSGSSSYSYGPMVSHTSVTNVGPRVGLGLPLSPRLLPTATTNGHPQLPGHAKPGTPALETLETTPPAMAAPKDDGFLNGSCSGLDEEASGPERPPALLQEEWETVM
Outline: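 Signal increase flags agonism. GP2 cells, derived from HEK-293, express human PTHR1 and a GloSensor cAMP construct.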

[15] = P-glycoprotein substrates identified in KB-3-1 adenocarcinoma cell line, qHTS therapeutic library screen (AID 1346986); further: nearly all actives have a fitted effect of over 60% in size
Outline: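 Using luminescence to quantify ATP, parental and P-gp-overexpressing KB cells were compared after 72 h compound titration. KB-8-5-11 was also run with the P-gp inhibitor tariquidar.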

Measured: Potency

COc1cccc2c1C(=O)c1c(O)c3c(c(O)c1C2=O)C[C@@](O)(C(=O)CO)C[C@@H]3O[C@H]1C[C@H](N)[C@H](O[C@@H]2CCCCO2)[C@H](C)O1
active: [2] 3.98 µM | [3] 18.3 µM | [4] 470 nM | [5] 1.68 µM
inactive: [1]

CCOc1ccc2nc(S(N)(=O)=O)sc2c1
inactive: [1] | [3] | [6] | [4] | [5]

O=C(CCN1CCN(CCO)CC1)N1c2ccccc2Sc2ccc(C(F)(F)F)cc21
inactive: [1] | [2] | [3] | [6] | [4] | [5]

CCOC(=O)c1ccccc1O
inactive: [1] | [2] | [3] | [7] | [4] | [5]

COC(=O)C1=C(C)NC(C)=C(C(=O)OCC(C)C)C1c1ccccc1[N+](=O)[O-] (stereo not given)
inactive: [1] | [2] | [3] | [6] | [4] | [5]

O=C(O)c1ccccc1Nc1cccc(C(F)(F)F)c1
inactive: [1] | [2] | [3] | [7] | [6] | [4] | [5]

O=C(OCc1ccccc1)c1ccccc1
inactive: [1] | [2] | [3] | [6] | [4] | [5]

C[N+](C)(C)CCOP(=O)(O)OP(=O)([O-])OC[C@H]1O[C@@H](n2ccc(N)nc2=O)[C@H](O)[C@@H]1O
not listed: [4] | [5] | [7] | [15]
inactive: all other assays above

NCC1OC(O[C@H]2[C@H](O)[C@@H](OC3C(O)C(N)CC(N)C3OC3OC(CO)C(O)C(O)C3N)O[C@@H]2CO)C(N)C(O)C1O (stereo not given in full)
not listed: [2] | [3] | [4] | [5] | [7] | [15]
inactive: all other assays above

CC(C)(C)c1ccc(S(=O)(=O)/C=C/C#N)cc1
active: [8] 6.56 µM | [9] 12 µM | [10] 7.36 µM
inactive: [1] | [11] | [12] | [13] | [14]

CCCn1c(=O)c2[nH]c(-c3ccc(OCC(=O)NCCN)cc3)nc2n(CCC)c1=O
inactive: [1] | [8] | [9] | [10]

CCNC(=O)[C@H]1O[C@@H](n2cnc3c(N)nc(NCCc4ccc(CCC(=O)O)cc4)nc32)[C@H](O)[C@@H]1O
inactive: [1] | [7] | [8] | [9] | [14]

C[N+]1(C)CCC(OC(=O)C(c2ccccc2)c2ccccc2)CC1
inactive: [1] | [8] | [9] | [10] | [6] | [11] | [12] | [14]

O=C1NC(=O)/C(=C/c2ccc3nccnc3c2)S1
inactive: [1] | [8] | [9] | [10] | [6] | [11] | [13]

CNC(=O)[C@H]1O[C@@H](n2cnc3c(NCc4cccc(I)c4)ncnc32)[C@H](O)[C@@H]1O
not listed: [2] | [3] | [4] | [5] | [7] | [15]
inactive: all other assays above

CC(C)CC(NP(=O)(O)O[C@@H]1O[C@@H](C)[C@H](O)[C@@H](O)[C@H]1O)C(=O)NC(Cc1c[nH]c2ccccc12)C(=O)O (stereo not given in full)
inactive: [1] | [8] | [9] | [10] | [6] | [11] | [12] | [13]

N#C/C(=C\c1c[nH]c2ccccc12)C(=O)c1ccc(O)c(O)c1
inactive: [1] | [8] | [9] | [10] | [14]

CN(C)c1ccc(N=NS(=O)(=O)O)cc1
inactive: [1] | [7] | [6] | [4]

NC(CCCP(=O)(O)O)C(=O)O (stereo not given)
inactive: [1] | [8] | [9] | [10] | [11] | [12] | [13] | [14]

CCN1/C(=C/C(C)=O)Sc2ccc(OC)cc21
not listed: [2] | [3] | [4] | [5] | [15]
inactive: all other assays above

Nc1ncnc2c1ncn2[C@@H]1O[C@H](COP(=O)(O)OP(=O)(O)OP(=O)(O)OP(=O)(O)OC[C@@H]2O[C@H](n3cnc4c(N)ncnc43)[C@@H](O)[C@H]2O)[C@@H](O)[C@H]1O
not listed: [2] | [3] | [4] | [5] | [7] | [15]
inactive: all other assays above

CC(COc1ccc(/C=C/c2ccccc2)cc1)[N+](C)(C)C (stereo not given)
inactive: [1] | [8] | [9] | [10]

O=C(O)[C@@H]1C[C@@H](C(=O)O)N1
inactive: [1] | [8] | [9] | [10] | [14]

N#C/C(=C\c1ccc(O)c(O)c1)C(=O)NCc1ccccc1
inactive: [1] | [15] | [9] | [10]

O=[N+]([O-])c1ccc(CSc2ncnc3c2ncn3[C@@H]2O[C@H](CO)[C@@H](O)[C@H]2O)cc1
inactive: [1] | [8] | [9] | [10] | [6] | [11] | [13]

Nc1ncnc2c1ncn2[C@@H]1O[C@H](COP(=O)(O)CP(=O)(O)OP(=O)(O)O)[C@@H](O)[C@H]1O
not listed: [2] | [3] | [4] | [5] | [7] | [15]
inactive: all other assays above
